From ChEMBL document CHEMBL3988442, “University of Dundee, Small-Polar-MMV Screening Library” (2021)
About 13,000 (27%) of roughly 48,000 compounds showed an effect of 50% or more. Some of the results follow.

test system: Wolbachia pipientis; assay: Anti-Wolbachia Cell-Based Screen; type: functional; parameters: scale not given: in the data most compounds retested in dose-response had high values; settings: 5 µM

Row | SMILES | Percent Effect
1 | O=C(O)C(F)(F)F.c1cncc(N2CCOCC3(CCCN(c4nncs4)C3)C2)c1 (stereo not drawn) | -4.249%
2 | CCn1cc(C(=O)N2CCCC(c3nccs3)C2)cn1 (stereo not drawn) | 107.1%
3 | Cc1nccn1-c1ccc(=O)n(CCNC(=O)Cc2ccccc2)n1 | 251.7%
4 | CCC(C)NS(=O)(=O)Cc1cccc(NC(=O)C(C)C)c1 (stereo not drawn) | -6.422%
5 | CC(C)C(C(=O)N1CCC(Nc2cccnn2)CC1)n1cncn1 (stereo not drawn) | 1.287%
6 | c1ccc(OC2CCCC2)c(CNC2CCc3ncnn3C2)c1 (stereo not drawn) | 12.7%
7 | O=C(NCC1(O)COCCN(Cc2cccc(O)c2)C1)c1ccccn1 (stereo not drawn) | 141%
8 | Cc1n[nH]c(C)c1NC(=O)C1CCCN(C(=O)NCC(C)C)C1 (stereo not drawn) | 113.5%
9 | CC1CCCCN1C(=O)c1ccc2c(c1)OCCCO2 (stereo not drawn) | -1.264%
10 | Cc1cccnc1C(=O)N1CCCCC1c1[nH]ncc1S(C)(=O)=O (stereo not drawn) | -7.963%
11 | O=C(NCCC1=CCCCC1)NCc1nnc2n1CCC2 | 7.36%
12 | CCn1cc(N2Cc3nc(N)ncc3C2=O)cn1 | 3.471%
13 | CN(CCC(O)c1ccccc1)Cc1ccccc1C#N (stereo not drawn) | 111.8%
14 | Cc1cccc(-n2nc(CC(C)C)nc2CCC(=O)N(C)C)c1 | 1.155%
15 | O=C1CCCN1CCCN1CCCC(Cn2cncn2)C1 (stereo not drawn) | 2.08%
16 | O=C(Cc1ccccc1Cl)NCC1CCN(Cc2ccsc2)CC1 | 104.9%
17 | O=C(O)C(F)(F)F.O=C(c1ccccc1-c1ccccc1)N1C[C@@H]2CNC[C@]2(C(=O)O)C1 | 7.106%
18 | Cc1ccnn1CCC(=O)N1CCCC[C@]2(C)NC(=O)CCC[C@H]12 | 63.73%
19 | CN1CCO[C@H]2CN(S(=O)(=O)c3ccc(C#N)cc3)C[C@H]21.O=C(O)C(F)(F)F | -17.08%
20 | Cn1nc2c(cc1=O)CN(CC(=O)Nc1nncs1)CC2 | -9.972%
21 | COc1ccc(CC(=O)N2CCCCC2Cn2cc(C)cn2)cc1F (stereo not drawn) | 102.6%
22 | Cc1cc(CN(C)C(=O)NC(C)Cc2ccc(O)cc2)no1 (stereo not drawn) | 12.34%
23 | CC(C)(C)S(=O)(=O)c1ccc(N2CCN(c3ccccn3)CC2)nn1 | 14.84%
24 | Cn1c(-c2ccccc2)nn(CCNS(=O)(=O)c2ccccc2Cl)c1=O | -1.369%

Row | SMILES | Percent Effect
25 | COc1c(CNC2CCN(c3ccccn3)CC2)c(C(C)C)nn1C | 112.8%
26 | CC(C)S(=O)(=O)c1ccccc1C(=O)NCC1Cc2ccccc2O1 (stereo not drawn) | -14.53%
27 | c1c(CN2CCOCC2)nc2n1CCN(C1CCOCC1)C2 | 79.69%
28 | CSC1(CNc2ccc(Br)cn2)CCOCC1 | -9.614%
29 | CCn1cc(NC(=O)C2CCN(CC(=O)NC(C)(C)CC)CC2)cn1 | 91.29%
30 | COc1ncccc1NC(=O)NC(C)(C)c1ncc(C)s1 | 4.256%
31 | O=C(CCC1CC1)N1CCC(n2cc(C3(O)CCCC3)nn2)CC1 | -0.3223%
32 | O=C(CCCn1cncn1)NC1(c2cccc(Br)c2)CC1 | -89.93%
33 | Cc1cc(CNCc2c(C)nn(C)c2N2CCOCC2)no1 | -8.986%
34 | CCCc1cc(C(=O)N[C@H](C)[C@@H](O)c2ccc(O)cc2)n(C)n1 | 110%
35 | CCC(=O)N1CCCC(C(=O)N2CCN(c3cnn(C)c(=O)c3)CC2)C1 (stereo not drawn) | 6.032%
36 | CC(=O)NCCNC(=O)N(C)Cc1ccc2c(c1)OCCO2 | 1.28%
37 | CCC(=O)N1CCN(Cc2cc(-c3ccncc3)nn2C)CC1 | -2.828%
38 | CCOCC(=O)NCC1CCN(Cc2ccsc2)CC1 | 164%
39 | C[C@@H]1CN(Cc2c[nH]c(CC3CCCC3)n2)CC[C@]1(C)O | 8.823%
40 | COc1ccc(CNC[C@H]2COCc3nc4cccnc4n32)cc1 | -4.105%
41 | Cc1nnc(NC(=O)NCc2ccc(C)n2C)s1 | 1.794%
42 | Cc1nc(-c2cc(C(=O)NC(C)(C(=O)O)C(C)C)co2)cs1 (stereo not drawn) | 1.094%
43 | CC(O)c1cn(CC2CCN(C(=O)CN(C)C(C)C)CC2)nn1 (stereo not drawn) | -14.32%
44 | Cc1cc(C)cc(Nc2nc(C)cc(=O)n2CC(=O)NC(C)C)c1 | 102.2%
45 | CCC(Nc1cccc(OC)c1)C(=O)N(CCO)Cc1nccs1 (stereo not drawn) | -9.396%
46 | CN(CC1CCN(CCO)CC1)CC(O)c1ccc(F)cc1F (stereo not drawn) | 7.101%
47 | CCCc1nc(C)c(C(=O)NCCn2ccnc2)s1 | -2.524%
48 | CCCNC(=O)N1CCc2ccc(S(=O)(=O)N3CCOCC3)cc2C1 | -14.34%
